Source: PubChem BioAssay
Only some compounds are listed: those with a hit (about 1.8% of all), similar ones and a draw of the others.
Myeloid diff 2 – myeloid differentiation induction | ER-HoxA9 myeloid progenitors, lysozyme-GFP differentiation, flow cytometry | calls only at 10 µM | actives 1% (n = 360,000) | AID 624256;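 active means normalized GFP-positive differentiation at or above the plate's own cutoff, the solvent-only control mean plus 3 SD; inconclusive means no clear call, values can overlap the other calls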;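 further: cells exposed to compound for four days before flow analysis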
GC-B act – GC-B (human) receptor activation. HEK293-GC-B cells, CNP EC30, cGMP TR-FRET; 0% at EC30 CNP, 100% saturating CNP. activation, % at 10 µM. P20594. actives 0.11% (n = 370,000). AID 1920062;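 active means activation at 10 µM reaching about 35% in either raw or pattern-adjusted values, limit read from the data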
Exocytosis inh – blocks lytic granule exocytosis; TALL-104 LAMP-1 surface exposure, flow cytometry; cells stimulated with thapsigargin and PMA; inhibition, % at 10 µM; actives 0.66% (n = 360,000); AID 651702;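 active means inhibition above about 55%, limit read from the data; inconclusive means no clear call, values can overlap the other calls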
NPR1 activator – GC-A (human) enzyme activation | HEK293 GC-A cells, cGMP TR-FRET, EC30 ANP; 0% at EC30 ANP, 100% saturating ANP | activation, % at 10 µM | P16066 | actives 0.14% (n = 370,000); in the data active means activation above about 40%
Target sequence (P16066 whole entry, looked up): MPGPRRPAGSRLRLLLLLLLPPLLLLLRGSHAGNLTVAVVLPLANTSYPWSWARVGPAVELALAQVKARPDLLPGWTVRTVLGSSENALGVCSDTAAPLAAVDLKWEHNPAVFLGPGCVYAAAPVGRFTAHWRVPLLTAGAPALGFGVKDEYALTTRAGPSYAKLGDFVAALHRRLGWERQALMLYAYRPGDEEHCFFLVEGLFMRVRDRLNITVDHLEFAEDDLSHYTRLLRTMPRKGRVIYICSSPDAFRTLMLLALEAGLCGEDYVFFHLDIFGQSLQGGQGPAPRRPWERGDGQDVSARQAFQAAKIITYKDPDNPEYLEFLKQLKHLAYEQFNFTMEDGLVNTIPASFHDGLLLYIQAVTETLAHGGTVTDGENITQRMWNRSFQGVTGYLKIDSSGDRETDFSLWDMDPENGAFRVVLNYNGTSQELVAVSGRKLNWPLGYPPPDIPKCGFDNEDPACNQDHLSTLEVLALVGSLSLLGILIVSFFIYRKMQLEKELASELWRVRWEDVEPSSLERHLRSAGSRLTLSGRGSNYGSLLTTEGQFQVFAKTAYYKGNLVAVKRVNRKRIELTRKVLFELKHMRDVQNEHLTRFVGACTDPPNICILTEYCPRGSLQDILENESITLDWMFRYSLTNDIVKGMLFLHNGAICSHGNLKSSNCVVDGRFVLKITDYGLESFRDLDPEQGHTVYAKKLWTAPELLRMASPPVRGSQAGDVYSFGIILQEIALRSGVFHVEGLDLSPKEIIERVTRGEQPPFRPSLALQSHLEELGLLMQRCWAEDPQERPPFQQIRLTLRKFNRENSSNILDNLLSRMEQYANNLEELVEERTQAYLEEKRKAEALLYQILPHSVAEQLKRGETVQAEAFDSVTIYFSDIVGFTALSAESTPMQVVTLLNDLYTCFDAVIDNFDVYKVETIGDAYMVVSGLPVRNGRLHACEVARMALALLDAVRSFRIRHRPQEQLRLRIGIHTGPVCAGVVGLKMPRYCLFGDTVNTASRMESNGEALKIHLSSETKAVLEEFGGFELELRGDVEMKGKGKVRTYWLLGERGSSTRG
* = called active by the depositor.

For COC(=O)[C@]12C[C@H](CC(=O)NCCc3ccccc3OC)C(=O)N(Cc3ccco3)C1=C[C@H](COCc1ccccc1)O[C@@H]2C the results were GC-B act 3 and NPR1 activator -4.
For CCN(CC)C(=O)C1=C(C)N(CCCOC)C(=O)C(CC(=O)NC2CCCCC2)C1 (centres undefined) the results were Myeloid diff 2 inactive, GC-B act -3, Exocytosis inh 1 and NPR1 activator -2.
Screening CC1CC2(CCCCC2)Nc2ccc3ccccc3c21 (centres undefined) returned Myeloid diff 2 active, GC-B act -5, Exocytosis inh -6 and NPR1 activator -1.
CC(=O)Oc1ccc(C(=O)Nc2cccc(-c3nnc(-c4ccco4)o3)c2)cc1 was read as Myeloid diff 2 active, GC-B act 1, Exocytosis inh -2 and NPR1 activator 1.
O=C1c2ccccc2C(Nc2ccccc2)N1Cc1ccc2c(c1)OCO2 (centres undefined) was read as Myeloid diff 2 inactive, GC-B act -7, Exocytosis inh 0 and NPR1 activator 62*.
`COc1ccc(NS(=O)(=O)c2cccc(C(=O)NNC(=O)CNC(=O)c3ccccc3)c2)cc1` gave Myeloid diff 2 inactive, GC-B act -1, Exocytosis inh -1 and NPR1 activator -2.
`COc1ccc(CCC(C)NCCc2ccc(Cl)cc2Cl)cc1` (centres undefined) gave Myeloid diff 2 inactive, GC-B act -10, Exocytosis inh 48 and NPR1 activator -12.
For CC1=NOC(=O)/C1=C/c1ccc(O)c(Cl)c1 the results were Myeloid diff 2 inactive, GC-B act 5, Exocytosis inh -30 and NPR1 activator 12.
Screening Cc1cccc(C)c1-n1nnnc1-c1nc2cc(Br)ccc2[nH]c1=O returned Myeloid diff 2 inactive, GC-B act -9, Exocytosis inh 77* and NPR1 activator 0.
COc1ccc(Cl)cc1NC(=O)c1cc(-c2ccccc2O)n[nH]1 was read as Myeloid diff 2 inactive, GC-B act 1, Exocytosis inh 22 and NPR1 activator 0.
For Nc1nc(C(c2ccccc2)c2ccccc2)cs1 the results were Myeloid diff 2 active, GC-B act 4, Exocytosis inh 2 and NPR1 activator -2.
Screening CC1(C(=O)NS(=O)(=O)c2cccc(C#N)c2)CCN1C(=O)Cc1cc(F)ccc1F (centres undefined) returned Myeloid diff 2 inactive, GC-B act 4, Exocytosis inh -1 and NPR1 activator 2.
`Cc1cc(C)c(S(=O)(=O)ON2C(=O)c3ccccc3C2=O)cc1C` gave Myeloid diff 2 inactive, GC-B act 36*, Exocytosis inh 16 and NPR1 activator 39.
For Oc1ccc(-c2[nH]ncc2-c2ccc(Br)cc2)c(O)c1 the results were Myeloid diff 2 inactive, GC-B act 0, Exocytosis inh 16 and NPR1 activator 67*.
`CCOC(=O)c1c(NC(C)=O)sc2c1CCC(C=O)=C2Sc1ccccc1` gave Myeloid diff 2 inconclusive, GC-B act -2, Exocytosis inh 95* and NPR1 activator 6.
Screening COc1ccc(C(=O)Nc2ccccc2C(=O)N/N=C/c2ccccn2)cc1OC returned Myeloid diff 2 active, GC-B act 10, Exocytosis inh 21 and NPR1 activator 9.
Screening Cc1ccc(-n2cc(CN3CCC(CO)(Cc4cccc(C(F)(F)F)c4)CC3)cn2)cc1 returned Myeloid diff 2 active, GC-B act -6, Exocytosis inh 48 and NPR1 activator -6.
`Cc1cccc(C)c1-n1nnnc1C1(C)CN(S(C)(=O)=O)CC(=O)N1Cc1ccc(F)cc1` (centres undefined) gave GC-B act 0 and NPR1 activator -6.
`COC(=O)Cc1cc(=O)n2[nH]c(C)c(-c3ccccc3)c2n1` gave Myeloid diff 2 inactive, GC-B act 27, Exocytosis inh 0 and NPR1 activator 17.
Screening CCS(=O)(=O)c1ncc(Cl)c(C(=O)Nc2ccc(S(=O)(=O)N3CCCC(C)C3)cc2)n1 (centres undefined) returned Myeloid diff 2 inconclusive, GC-B act 41*, Exocytosis inh 14 and NPR1 activator 43*.
For CSc1nc2ccc(S(=O)(=O)N3CCOCC3)cc2s1 the results were Myeloid diff 2 inactive, GC-B act -3, Exocytosis inh 2 and NPR1 activator -5.
CCOc1cccc(-c2nn(-c3ccccc3)cc2/C=C(/C#N)C(=O)NCCCn2ccnc2)c1 was read as Myeloid diff 2 inactive, GC-B act 9, Exocytosis inh 68* and NPR1 activator 4.
`CN(C)S(=O)(=O)c1cccc(NC(=S)NCCc2ccccn2)c1` gave Myeloid diff 2 inactive, GC-B act 4, Exocytosis inh -2 and NPR1 activator 10.
For CCCCn1cnc2c(c1=O)c1nc3ccccc3nc1n2Cc1ccc2c(c1)OCO2 the results were Myeloid diff 2 inactive, GC-B act 52*, Exocytosis inh 37 and NPR1 activator 52*.
Screening CN(C)c1cc[n+](CC(=O)c2ccc(Br)cc2)cc1 returned Myeloid diff 2 inactive, GC-B act 1, Exocytosis inh 1 and NPR1 activator 1.
For CC1(c2nnnn2-c2ccc3ccccc3c2)CSCC(=O)N1C1CC1 (centres undefined) the results were GC-B act 3 and NPR1 activator -4.
Screening CC1Cc2nc(SCC(=O)c3ccccc3)n(Cc3ccccc3)c(=O)c2S1 (centres undefined) returned Myeloid diff 2 active, GC-B act 9, Exocytosis inh -5 and NPR1 activator 0.
CCOC(=O)/C=C1\SCC(=O)N1CC(=O)NCCOC was read as Myeloid diff 2 inactive, GC-B act -1, Exocytosis inh -2 and NPR1 activator 0.
`Cc1cccc2cc(C#N)c(SCC(=O)Nc3ccccc3N3CCOCC3)nc12` gave Myeloid diff 2 active, GC-B act -15, Exocytosis inh 2 and NPR1 activator -21.
CCCN1C(=O)/C(=C/c2c(NCCCOCC)nc3c(C)cccn3c2=O)SC1=S was read as Myeloid diff 2 active, GC-B act -9, Exocytosis inh -2 and NPR1 activator -3.
Screening CN(C)C(CNC(=O)c1cc2ccccc2o1)c1ccco1 (centres undefined) returned Myeloid diff 2 inactive, GC-B act 3, Exocytosis inh -3 and NPR1 activator 3.
O=C(NCCCn1cccn1)C1CCC(=O)N(Cc2cccc(C(F)(F)F)c2)C1 (centres undefined) was read as Myeloid diff 2 inactive, GC-B act 1, Exocytosis inh -2 and NPR1 activator -1.
Screening N#CCC[C@H]1CC[C@]2(CCCN(C(=O)c3ccno3)C2)O1 returned GC-B act -4 and NPR1 activator 2.
For Cc1c2ccncc2cc2c1[nH]c1ccccc12 the results were Myeloid diff 2 inconclusive, GC-B act -9, Exocytosis inh 1 and NPR1 activator -11.
`Cn1c(=O)c2cc(NC(=O)Cc3cccnc3)ccc2n1-c1ccc2ccccc2c1` gave Myeloid diff 2 inactive, GC-B act 68*, Exocytosis inh 12 and NPR1 activator 47*.
